Shown are actives, neighbours in structure and some others; about 2.4% of the full set was active somewhere.
Cruzain inh Det – inhibitors of Trypanosoma cruzi cruzain with detergent; purified cruzain, Z-FR-AMC fluorescence, 0.01% Triton; 200,000 compounds, 0.43% hits; Potency, µM, most hits filed as inhibitors; further: nearly all actives have a fitted effect of over 40% in size
Target sequence (P25779 123-467 limits assumed): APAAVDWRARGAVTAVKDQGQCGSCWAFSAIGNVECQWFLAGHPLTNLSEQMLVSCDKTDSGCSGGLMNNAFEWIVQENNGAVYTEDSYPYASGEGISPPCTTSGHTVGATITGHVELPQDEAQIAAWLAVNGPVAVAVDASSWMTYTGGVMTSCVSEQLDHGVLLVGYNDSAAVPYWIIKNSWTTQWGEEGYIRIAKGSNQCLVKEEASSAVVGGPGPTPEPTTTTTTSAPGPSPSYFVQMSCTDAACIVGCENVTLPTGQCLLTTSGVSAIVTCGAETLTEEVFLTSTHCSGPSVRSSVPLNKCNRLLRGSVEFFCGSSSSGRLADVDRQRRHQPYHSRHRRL
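Detergent-containing run (0.01% Triton X-100) in acetate buffer pH 5.5 with 5 mM DTT: enzyme at 1.5 nM final, 15 min compound preincubation at room temperature, then 2 uM Z-FR-AMC substrate. Activity taken as 60 s fluorescence increase at 360/450 nm.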
Cruzain inh noDet – inhibitors of Trypanosoma cruzi cruzain without detergent; purified cruzain, Z-FR-AMC fluorescence, no detergent; Potency, µM, actives largely listed as inhibitors; 200,000 compounds, 2.3% hits; AID 1476; further: nearly all actives have a fitted effect of over 40% in size
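Purified cruzain at 1.5 nM, pre-incubated 15 min with compound at room temperature in 100 mM sodium acetate pH 5.5, 5 mM DTT, 0.00005% Triton X-100. Reaction started with 2 uM Z-FR-AMC; AMC fluorescence increase over 60 s gives rate.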
A number is an active result; . = inactive; ? = inconclusive. The call rests on the fitted dose curve; in most records, active means well fitted curve in the direction sought with a large enough effect; inconclusive means small, poorly fitted or top-dose-only effect, or another doubt; inactive means no such curve, though single readings can be large; an effect the other way counts as inactive or inconclusive.

SMILES | Cruzain inh Det | Cruzain inh noDet
COc1ccc(-n2cc(C(=O)NCCc3ccc(C)cc3)c3ccccc3c2=O)cc1 | . | 25µM
Cc1cc(/C=N\NC(=O)CC(=O)NC2CCCCC2)c(C)n1-c1ccc(Cl)c(Cl)c1 | . | .
CCCCOC(=O)Cn1c(=O)c2c(nc3n2CCCCN3c2ccc(C)cc2)n(C)c1=O | 25µM | .
COc1ccccc1Nc1nc(C)nc(N)c1S(=O)(=O)c1ccccc1 | . | .
Cc1ccc(C(=O)Nc2cc3cc(Cl)ccc3oc2=O)cc1 | . | .
C[C@H]1CCCC2(CC[N+](C)(CCC[N+](C)(C)C)CC2)C1 (stereo partly specified) | . | .
CC1CCc2sc(C(=O)Nc3nnc(SCc4ccc(F)cc4)s3)cc2C1 (stereo unspecified) | . | 10µM
C=C(C)Cn1c(CCNC(=O)CCC)nc2ccccc21 | . | 16µM
CC(C)(C)C(=O)NCCCc1nc2ccccc2n1CCCOc1ccc(Cl)cc1 | . | ?
CCCOc1ccc(C(=O)NNC(=S)NC(=O)c2cc(-c3ccc(Cl)cc3)nc3ccccc23)cc1 | . | ?
CC(C)[C@H](NC(=O)OCc1ccccc1)C(=O)OCC(=O)Nc1c(F)cccc1F | 14µM | ?
O=C(CSc1ccccc1)Nc1nc2ccccc2[nH]1 | . | .
O=C(CSc1ncnc2ccccc12)c1ccc2c(c1)OCCO2 | . | .
Cc1cccc(OCc2nc(-c3ccc(-n4cccc4)cc3)no2)c1 | . | 20µM
Cc1ccccc1OCc1nc(-c2ccc(-n3cccc3)cc2)no1 | . | ?
COc1ccc(Br)cc1CNC(=O)Cn1nc(C)n2c(cc3cc(F)ccc32)c1=O | . | .
Nc1nc2c(ncn2C2OC(COC(=O)c3ccccc3)C(OC(=O)c3ccccc3)C2OC(=O)c2ccccc2)c(=O)[nH]1 (stereo unspecified) | . | 7.94µM
O=C(O)c1ccc(S(=O)(=O)c2ccccc2)cc1 | . | .
COc1ccc(C2NCCc3c2[nH]c2ccccc32)cc1CSc1nc2ccccc2s1 (stereo unspecified) | . | 25µM
Cc1oc(C)c2c(=O)cc(-c3ccc4c(c3)OCO4)cc(OC(=O)c3cccc(Cl)c3)c12 | . | ?
Clc1ccc2c(NC3CCC(N4CCCCC4)CC3)ccnc2c1 (stereo unspecified) | . | .
CC(=O)Oc1oc(-c2ccccc2)nc1C=Nc1ccccc1 | 25µM | 25µM
O=c1cc(CSc2ccccc2)[nH]c(=S)[nH]1 | . | .
NC(=O)c1nc(-c2ccc(F)c(F)c2)nc2c1[nH]c(=O)n2-c1cccc(Cl)c1 | . | .
CCC(c1nnnn1Cc1ccco1)N(Cc1ccccc1OC)Cc1cc2cc(C)ccc2[nH]c1=O (stereo unspecified) | . | .
SMILES | Cruzain inh Det | Cruzain inh noDet
COC(=O)c1sc2cc(C(F)(F)F)cnc2c1-c1ccccc1 | . | .
Cc1cc(NC(=O)c2ccc(F)cc2)ccc1-c1cc2ccccc2oc1=O | . | .
CCn1cc(/C=N/NC(=O)c2cc3c(ccc4ccccc43)o2)c2ccccc21 | . | 7.9µM
CCOc1ccc(NC(=O)CSC2=Nc3ccccc3C3=NC(CC(=O)NCc4ccccc4OC)C(=O)N23)cc1 (stereo unspecified) | . | .
COc1ccc2nc(NC(=O)CSc3nc4ccccc4o3)sc2c1 | . | .
O=C(O)CSc1nc2ccc(NC(=O)COc3ccc(Cl)cc3)cc2s1 | . | .
CN(C)CCCO[C@H]1C([C@H](O)CO)O[C@@H]2OC(C)(C)O[C@@H]21 (stereo partly specified) | . | .
CC(=O)[C@@H](C)CCO[C@@]1(C)OCC[C@@H]1C | . | .
Cc1nc2nc(-c3ccccc3)cc(=O)n2[nH]1 | . | .
CCOc1ccc(OCC)c(NC(=O)Cn2nc(CC)n3c(cc4sccc43)c2=O)c1 | . | .
Cc1ccc(CN2C(=O)c3ccccc3Sc3ccc(C(=O)NCc4ccco4)cc32)cc1 | . | ?
CC(C)(C)C(=O)Nc1cccc(C(=O)OCc2cc(=O)n3nc(C4CC4)sc3n2)c1 | . | .
CCc1ccc(N2CC(C)Cn3c2nc2c3c(=O)n(CC(=O)O)c(=O)n2C)cc1 (stereo unspecified) | . | .
CCc1nc2ccccc2n1CCCCOc1ccc(C)cc1 | . | .
COc1ccccc1OCC(=O)NCC1(N(C)C)CCCCC1 | . | .
CCOC(=O)Nc1ccc2c(c1)Nc1ccccc1S2 | . | 25.1µM
Cc1ccc(C)c(Nc2nn3c(=O)c4ccc(C(=O)NCc5cccs5)cc4nc3s2)c1 | . | .
COc1ccccc1CNc1nc(-c2ccoc2)nc2ccccc12 | . | 25µM
CN(C)c1cccc(C(=O)OCc2cc(=O)oc3cc(O)ccc23)c1 | . | .
CC(=O)c1cccc(S(=O)(=O)N2CCN(c3nc4cc(C)cc(C)c4cc3C#N)CC2)c1 | . | 16µM
COC(=O)/C=C\c1cc(O)ccc1O | . | .
O=C(c1ccc(Cl)cc1)[C@@H]1[C@@H]2C(=O)N(c3cccc4ccccc34)C(=O)[C@@H]2C2c3ccccc3C=NN21 (stereo partly specified) | . | 25.1µM
Cc1ccc(Cl)cc1NS(=O)(=O)c1ccc2oc(=O)c3ncn(C)c3c2c1 | . | .
CCc1ccccc1NC(=O)CSc1nnc(COc2ccccc2Cl)o1 | . | .
Cc1ccc(-c2noc(-c3nnn(CC(=O)Nc4cccc(C(F)(F)F)c4)c3N)n2)cc1 | . | .
SMILES | Cruzain inh Det | Cruzain inh noDet
CN(C)c1ccc(/C=C/C=C2/SC(=S)N(c3ccccc3)C2=O)cc1 | . | 7.9µM
CN(C)c1ncc2nc(-c3cc(F)cc(F)c3)c(=O)n(C3CC3)c2n1 | . | .
O=C(O)CCCc1ccc2ccc3ccccc3c2c1 | . | .
CCOc1ccccc1Nc1nc(-c2ccc(C)cc2)c(CC(=O)O)s1 | . | ?
CCC(SC1=N/C(=C/c2ccccc2)C(=O)N1c1ccccc1)C(=O)Nc1cc(C)on1 (stereo unspecified) | . | 31.6µM
O=C(/C=C/c1cccc([N+](=O)[O-])c1)NC(=S)Nc1cccc(NC(=O)c2ccccc2Cl)c1 | . | 6.31µM
COc1ccc(C(=O)On2c(-c3ccc(Br)cc3)nc3ccccc3c2=O)cc1 | . | ?
CCc1cccc(C)c1Nc1c(-c2ccccc2)nc2sccn12 | . | .
Cc1cccc(/C=C\c2nc3ccccc3c(=O)[nH]2)c1 | . | ?
S=C(c1ccc(-c2cc(Cl)ccc2Cl)o1)N1CCOCC1 | . | .
CCOC(=O)c1ccc(NC(=O)c2ccc3c(c2)NC(=O)c2ccccc2S3)cc1 | . | .
CCc1ccc(NC(=O)CCn2c(=O)oc3ccccc32)cc1 | . | 1.3µM
Cc1[nH]n(-c2ncc(-c3ccccc3)s2)c(=O)c1C(c1ccc(Cl)cc1)C(C#N)C#N (stereo unspecified) | ? | 13µM
C[C@@H](N=C(N)N)C(=O)O | . | .
CCN(Cc1ccccc1)c1ccc(/C=N/NS(=O)(=O)c2cccc([N+](=O)[O-])c2)cc1 | . | 25.1µM

Compound activity from PubChem.
